Sampled rows, rich in hits. Any-hit rate of the full collection: about 1.8%.
AGP1 TOR yeast – modulators of TOR pathway AGP1-GFP in S. cerevisiae; GFP response vs DMSO, % at 10 µM; 0.02% of 320,000 active; S. cerevisiae AGP1-GFP multiplex flow cytometry, 3 h; GFP as percent of DMSO wells;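 active means GFP response relative to DMSO above a set limit, near screen average plus 3 SD, cut at about 150% in these data; inconclusive means fewer than 70 cells counted for the yeast strain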;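 further: median GFP channel fluorescence of the gated AGP1 strain per well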
Myeloid diff 2 – compounds promoting myeloid differentiation | ER-HoxA9 myeloid progenitors, lysozyme-GFP differentiation, flow cytometry | calls only at 10 µM | 1% of 360,000 active | AID 624256;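 active means normalized GFP-positive differentiation at or above the plate's own cutoff, the solvent-only control mean plus 3 SD; inconclusive means no clear call, values can overlap the other calls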;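 further: cells exposed to compound for four days before flow analysis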
RPL19A-GFP yeast – modulators of TOR pathway RPL19A-GFP in S. cerevisiae. S. cerevisiae RPL19A-GFP strain, flow cytometry, 3 h; hits give low values. percent response vs DMSO, % at 10 µM. 0.3% of 330,000 active;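 active means percent response vs DMSO below 50%; inconclusive means fewer than 70 events counted for the yeast strain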;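 further: median channel GFP fluorescence of the barcoded RPL19A-GFP strain; lower means less RPL19A-GFP as with rapamycin TOR inhibition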
LAP4-GFP MLPCN – yeast TOR pathway LAP4-GFP modulation; S. cerevisiae LAP4-GFP multiplex, flow cytometry GFP, 3 h; median GFP as percent of DMSO wells; GFP response vs DMSO, % at 10 µM; 0.34% of 320,000 active;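 active means GFP response vs DMSO above a set limit, about the screen mean plus 3 SD, cut at about 150% in these data; inconclusive means under 70 cell events counted for the yeast strain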
CIT2-GFP yeast – yeast TOR pathway CIT2-GFP modulation; S. cerevisiae CIT2-GFP strain, flow cytometry, 3 h; 100 means same as DMSO wells; GFP response vs DMSO, % at 10 µM; 0.065% of 320,000 active;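 active means GFP response relative to DMSO above a set limit, near the screen mean plus 3 SD, cut at about 150% in these data; inconclusive means Fewer than 70 cells measured for a yeast strain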;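 further: ratio of well median GFP fluorescence to mean of DMSO wells on the plate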
MEP2-GFP yeast – yeast TOR pathway MEP2-GFP modulation. AID 2016. 0.51% of 330,000 active. GFP response vs DMSO, % at 10 µM. S. cerevisiae MEP2-GFP strain, flow cytometry GFP, 3 h; 100% = DMSO control level;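 active means GFP response versus DMSO above a set limit, roughly screen mean plus 3 SD, cut at about 180% in these data; inconclusive means fewer than 70 cells counted for a yeast strain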;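 further: median GFP fluorescence of the barcode-gated MEP2-GFP cells per well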
Hits are given with their value; [ ] = remark or other dose.

`Cc1ccc2c(CN3CCCc4ccccc43)cc(=O)oc2c1C` gave AGP1 TOR yeast inactive, Myeloid diff 2 active, RPL19A-GFP yeast inactive, LAP4-GFP MLPCN inactive, CIT2-GFP yeast inactive and MEP2-GFP yeast inactive.
Screening Cc1onc(-c2ccccc2)c1C(=O)OCCOc1cccc(Cl)c1 returned AGP1 TOR yeast inactive, RPL19A-GFP yeast inactive, LAP4-GFP MLPCN inactive, CIT2-GFP yeast inactive and MEP2-GFP yeast inactive.
Cc1nn(Cc2c(Cl)cccc2Cl)c(C)c1NC(=O)c1sc2ccccc2c1Cl was read as AGP1 TOR yeast inactive, Myeloid diff 2 inactive, RPL19A-GFP yeast inactive, LAP4-GFP MLPCN inactive, CIT2-GFP yeast inactive and MEP2-GFP yeast 192.3.
`O=c1[nH]ncc2c3ccccc3n(Cc3cccc(Cl)c3)c12` gave AGP1 TOR yeast inactive, Myeloid diff 2 inactive, RPL19A-GFP yeast inactive, LAP4-GFP MLPCN inactive, CIT2-GFP yeast inactive and MEP2-GFP yeast inactive.
Screening O=C(c1cccc(COc2ccc(Cl)cc2Cl)c1)N1CCN(c2ccccn2)CC1 returned AGP1 TOR yeast inactive, Myeloid diff 2 inactive, RPL19A-GFP yeast inactive, LAP4-GFP MLPCN 161.7, CIT2-GFP yeast inactive and MEP2-GFP yeast inactive.
Cc1ccc(S(C)=O)cc1-n1c(=O)n(Cc2ccccc2)c(=O)c2[nH]cnc21 (configuration not stated) was read as AGP1 TOR yeast inactive, Myeloid diff 2 active, RPL19A-GFP yeast inactive, LAP4-GFP MLPCN inactive, CIT2-GFP yeast inactive and MEP2-GFP yeast inactive.
`CCOc1ccc(N(CC(=O)N2CCN(C(=O)CN(c3ccc(OCC)cc3)S(C)(=O)=O)CC2)S(C)(=O)=O)cc1` gave AGP1 TOR yeast inactive, Myeloid diff 2 inactive, RPL19A-GFP yeast inactive, LAP4-GFP MLPCN inactive, CIT2-GFP yeast inactive and MEP2-GFP yeast inactive.
`Cc1cc(Cl)c(OCCCn2cncn2)c(Br)c1` gave AGP1 TOR yeast inactive, Myeloid diff 2 inactive, RPL19A-GFP yeast inactive, LAP4-GFP MLPCN inactive, CIT2-GFP yeast inactive and MEP2-GFP yeast inactive.
For CC(=O)CC(c1ccccc1)S(=O)(=O)c1ccc([N+](=O)[O-])cc1 (configuration not stated) the results were AGP1 TOR yeast inactive, Myeloid diff 2 active, RPL19A-GFP yeast inactive, LAP4-GFP MLPCN inactive, CIT2-GFP yeast inactive and MEP2-GFP yeast inactive.
CCCc1c(Cc2cccc(F)c2)ncn1Cc1cccc(-c2ccccc2)c1 was read as Myeloid diff 2 active.
`Cc1cccc(/N=C/c2c(O)ccc3oc4c(c23)CCCC4)n1` gave AGP1 TOR yeast inactive, Myeloid diff 2 inactive, RPL19A-GFP yeast inactive, LAP4-GFP MLPCN inactive, CIT2-GFP yeast inactive and MEP2-GFP yeast inactive.
`CCC1OC2(C)OC(=N)C1(C#N)C(C#N)(C#N)C2c1ccccc1` (configuration not stated) gave AGP1 TOR yeast inactive, Myeloid diff 2 inactive, RPL19A-GFP yeast inactive, LAP4-GFP MLPCN inactive, CIT2-GFP yeast inactive and MEP2-GFP yeast inactive.
For O=C(NCc1ccncc1)C1Cc2c(-c3ccc(Cl)cc3)ccnc2O1 (configuration not stated) the results were Myeloid diff 2 inactive.
`COc1ccc(OCC(=O)Nc2nnc(C)s2)cc1` gave AGP1 TOR yeast inactive, Myeloid diff 2 inactive, LAP4-GFP MLPCN inactive, CIT2-GFP yeast inactive and MEP2-GFP yeast inactive.
For CC(C)(C)C(=O)Nc1cc(S(=O)(=O)Nc2ccc(Cl)cc2)ccc1Cl the results were AGP1 TOR yeast inactive, Myeloid diff 2 inactive, RPL19A-GFP yeast inactive, LAP4-GFP MLPCN inactive, CIT2-GFP yeast inactive and MEP2-GFP yeast inactive.
`CCOCC(=O)Nc1ccc2c(c1)OCCO2` gave AGP1 TOR yeast inconclusive, Myeloid diff 2 inactive, RPL19A-GFP yeast 29[may fluoresce violet], LAP4-GFP MLPCN inactive, CIT2-GFP yeast inconclusive and MEP2-GFP yeast 261[may fluoresce violet].
Screening CSc1ccc(CN(C)C(C)C(=O)NCC2CCCCC2)cc1 (configuration not stated) returned AGP1 TOR yeast inactive, Myeloid diff 2 inactive, RPL19A-GFP yeast inactive, LAP4-GFP MLPCN inactive, CIT2-GFP yeast inactive and MEP2-GFP yeast inactive.
For Cc1c(CC(=O)O)c(=O)oc2c(C)c(OCc3nn[nH]n3)ccc12 the results were AGP1 TOR yeast inactive, Myeloid diff 2 active, RPL19A-GFP yeast inactive, LAP4-GFP MLPCN inactive, CIT2-GFP yeast inactive and MEP2-GFP yeast inactive.
CCCNC(=O)c1ccc2c(=O)c(O)c(-c3ccsc3)[nH]c2c1 was read as AGP1 TOR yeast inactive, Myeloid diff 2 active, RPL19A-GFP yeast inactive, LAP4-GFP MLPCN inactive, CIT2-GFP yeast inactive and MEP2-GFP yeast inactive.
Screening O=C(NC1CCCCC1)N1CCNCC1 returned AGP1 TOR yeast inactive, Myeloid diff 2 inactive, RPL19A-GFP yeast inactive, LAP4-GFP MLPCN inactive, CIT2-GFP yeast inactive and MEP2-GFP yeast inactive.
Screening O=C(N/N=C/c1ccco1)C1CC(=O)N(c2ccccc2)C1 (configuration not stated) returned AGP1 TOR yeast inactive, Myeloid diff 2 inactive, RPL19A-GFP yeast inactive, LAP4-GFP MLPCN inactive, CIT2-GFP yeast inactive and MEP2-GFP yeast inactive.
CCc1cccc(NC(=O)COc2ccccc2)c1 was read as AGP1 TOR yeast inconclusive, Myeloid diff 2 inactive, RPL19A-GFP yeast 20.9[may fluoresce violet], LAP4-GFP MLPCN inactive, CIT2-GFP yeast inconclusive and MEP2-GFP yeast 251.8[may fluoresce violet].
For Cc1ccc(S(=O)(=O)N2CCCC(C(=O)NCC3CCCO3)C2)cc1 (configuration not stated) the results were AGP1 TOR yeast inactive, Myeloid diff 2 inactive, RPL19A-GFP yeast inactive, LAP4-GFP MLPCN inactive, CIT2-GFP yeast inconclusive and MEP2-GFP yeast 274[may fluoresce violet].
Screening NC(=O)c1csc(C2OC(CO)C(O)C2O)n1 (configuration not stated) returned Myeloid diff 2 inactive.
For Fc1ccc(C2CC(c3ccccc3)n3ncnc3N2)cc1 (configuration not stated) the results were AGP1 TOR yeast 161, Myeloid diff 2 inactive, RPL19A-GFP yeast inactive, LAP4-GFP MLPCN 181, CIT2-GFP yeast inactive and MEP2-GFP yeast inactive.
`NC(N)=NN=C1c2ccccc2-c2ccccc21` gave AGP1 TOR yeast inactive, Myeloid diff 2 active, RPL19A-GFP yeast inactive, LAP4-GFP MLPCN inactive, CIT2-GFP yeast inactive and MEP2-GFP yeast inactive.
`N#CC(=Cc1ccccn1)c1nc(-c2ccc(Cl)cc2)cs1` gave Myeloid diff 2 active.
Cc1cc(C)c(C)c(N=Nc2nc3ccccc3n2C)c1C was read as AGP1 TOR yeast inactive, Myeloid diff 2 inactive, RPL19A-GFP yeast inactive, LAP4-GFP MLPCN inactive, CIT2-GFP yeast inactive and MEP2-GFP yeast inactive.
C=CCN(c1ccccc1OC)S(=O)(=O)c1cccc(C(=O)NCc2ccco2)c1 was read as AGP1 TOR yeast inactive, Myeloid diff 2 inactive, RPL19A-GFP yeast inactive, LAP4-GFP MLPCN inactive, CIT2-GFP yeast inactive and MEP2-GFP yeast inactive.

Screening results from PubChem BioAssay.
